The values that follow come from PubChem BioAssay AID778 (Sanford-Burnham Center for Chemical Genomics, 2007).

The whole screen tested about 96,000 compounds, of which about 20,000 (21%) were called active.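 How the source made its calls: active means CYP2C19 inhibition above a set limit at 5 µM in the primary screen (cut at about 50% in these data); inactive means the rest.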 Not all results are given here.

The target in the experiment is Cytochrome P450 2C19 (Homo sapiens) (UniProt P33261). Kind of experiment: blockers of cytochrome P450 2C19 activity – biochemical, luminescence, ADME assay, primary screen (AID 778).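 Further: plate controls were negative control wells for no effect and 2.5 mM tranylcypromine positive control for full effect.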 The note with it: CYP2C19 Supersomes, luciferin-H EGE luminescence, 30 min; at 5 µM; active compounds read high.
Cytochrome P450 2C19 (Homo sapiens), sequence (P33261 whole entry, looked up): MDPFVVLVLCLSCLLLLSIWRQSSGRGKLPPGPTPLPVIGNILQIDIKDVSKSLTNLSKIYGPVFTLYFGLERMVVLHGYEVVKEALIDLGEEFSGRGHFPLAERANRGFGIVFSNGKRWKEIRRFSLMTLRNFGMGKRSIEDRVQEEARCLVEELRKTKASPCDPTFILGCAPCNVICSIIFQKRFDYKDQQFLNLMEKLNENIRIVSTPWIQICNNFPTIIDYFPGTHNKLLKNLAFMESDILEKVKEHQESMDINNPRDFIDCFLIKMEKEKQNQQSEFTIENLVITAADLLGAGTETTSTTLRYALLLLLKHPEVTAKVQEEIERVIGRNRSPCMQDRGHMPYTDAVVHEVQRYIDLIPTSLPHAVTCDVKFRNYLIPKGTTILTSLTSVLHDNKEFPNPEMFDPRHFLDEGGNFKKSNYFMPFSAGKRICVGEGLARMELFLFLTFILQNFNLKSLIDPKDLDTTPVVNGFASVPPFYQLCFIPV
As to `CCCCn1c(CCCNC(=O)CC)nc2ccccc21`, the inhibition (in general, the relative decrease from the control value, in per cent) was -20% (inactive).

`O=C(Cc1c(F)cccc1Cl)N1CCN(C(=O)c2ccco2)CC1`: the inhibition is 11.2% (inactive).

Consider `CN1CCCN(S(=O)(=O)c2ccc3c(c2)OCCO3)CC1`, for which the inhibition was -1.5% (inactive).

For `CN(C)c1ccnc(Oc2ccc(F)cc2)c1C#N`, the inhibition was 32.1% (inactive).

Consider `O=S(=O)(c1cccc(S(=O)(=O)N2CCC(n3nnc4ccccc43)CC2)c1)N1CCCCC1`, for which the inhibition is 94.7% (active).

Turning to `CCCCCCC(=O)Nc1nc(C)c(-c2csc(Nc3cc(Cl)ccc3OC)n2)s1`, the inhibition is -7.7% (inactive).

Turning to `O=S(=O)(c1ccc(F)cc1)n1ccc(-c2cnc(-c3ccccc3)s2)n1`, the inhibition is 13.6% (inactive).

In the case of `Cc1cccc(NC(=O)Cn2cc(C(=O)c3ccco3)c3ccccc32)c1`, the inhibition is -13.3% (inactive).

Take `COc1ccc(OC)c(C(=O)CSc2nnc(-c3cccs3)o2)c1`: the inhibition is 54.9% (active).

For the compound `O=C1CSC(c2ccccc2)N1c1nc(-c2ccc(Cl)cc2Cl)cs1` (stereo not drawn), the inhibition was -2.8% (inactive).

Take `O=C(Nc1ccc(Br)cc1)C1CCC(=O)N1Cc1ccccc1Cl` (stereo not drawn): the inhibition was 96.4% (active).

Turning to `Cc1ccc(SCCN2C(=O)NC(C)(C)C2=O)cc1`, the inhibition is 97.8% (active).

Turning to `COc1cccc(N2CCN(C(=O)C3CCCN(S(=O)(=O)c4cnc[nH]4)C3)CC2)c1` (stereo not drawn), the inhibition is 25.3% (inactive).

Regarding `O=C(CCc1ccccc1)Nc1cccc(-c2nnc(-c3ccco3)o2)c1`, the inhibition is 18.2% (inactive).

Regarding `CCC(C)OC(=O)C(C)Oc1ccc(-c2ccccc2)cc1` (stereo not drawn), the inhibition was 0.6% (inactive).

As for `COc1ccc2occ(C(=O)c3ccc(N=C(C)N(C)C)cc3)c2c1`, the inhibition was 30.2% (inactive).

On to `COC(=O)CN(C(=S)Nc1ccc(Cl)cc1)C1CC(=O)N(c2ccc(OC)cc2)C1=O` (stereo not drawn), for which the inhibition was 69.3% (active).

As to `C=CCC(NCCCO)c1cccc(OC)c1OC` (stereo not drawn), the inhibition is -15.9% (inactive).

Take `COc1cccc(-c2nn(C)c3sc(C(=O)N4CCN(c5ccccc5)CC4)cc23)c1`: the inhibition is 23.7% (inactive).

As to `O=C(Nc1ccc2sc3ccccc3c(=O)c2c1)c1ccccc1Cl`, the inhibition is 14.5% (inactive).

With `COc1ccc(CC(=O)n2nc(-c3cccnc3)nc2N)cc1`, the inhibition was 22.6% (inactive).

Consider `COc1ccc(N(CCC#N)S(=O)(=O)c2ccc(Cl)cc2)cc1`, for which the inhibition is 49.6% (inactive).

Turning to `S=c1[nH]nc(-c2ccc(Cl)cc2)n1CC1CCCO1` (stereo not drawn), the inhibition was 41.3% (inactive).

For the compound `CCCCc1nc2c(=O)[nH]c3ccccc3c2o1`, the inhibition was -9.6% (inactive).

As to `Oc1c(C(c2ccccn2)N2CCOCC2)ccc2cccnc12` (stereo not drawn), the inhibition was -8.6% (inactive).

As for `N#CCCN1CCN(S(=O)(=O)c2ccc(S(=O)(=O)NC3CCCCC3)cc2)CC1`, the inhibition was 13.3% (inactive).

For the compound `CC1CC(c2ccccc2)n2nc(NC(=O)c3cccs3)nc2N1` (stereo not drawn), the inhibition was 7.3% (inactive).

Regarding `CC1CN(C(=O)CN2C(=O)NC(C)(c3ccccc3)C2=O)CC(C)O1` (stereo not drawn), the inhibition was -12.4% (inactive).

Take `Cc1ccoc1C(=O)Nc1cccc(Oc2ccccc2)c1`: the inhibition was 5.3% (inactive).

As to `CC(C)N1C(=O)C2C(C(=O)NC3CCCCC3)C3C=CC2(O3)C1C(=O)NC1CCCC1` (stereo not drawn), the inhibition was 6.6% (inactive).

Turning to `COC(=O)c1ccc(Oc2nc(NC(C)C)nc(SC)n2)cc1`, the inhibition is 27.5% (inactive).

For `CCCCOc1ccc(-c2ncc(C(=O)OCC)c(N)n2)cc1`, the inhibition is -11.5% (inactive).

Turning to `NC(=O)CSc1oc(-c2cccs2)nc1S(=O)(=O)c1ccccc1`, the inhibition is 79.2% (active).

`CS(=O)(=O)N1CCN(C(=O)Cc2ccccc2)CC1`: the inhibition was 16.8% (inactive).

On to `Cc1cccc(OCc2nnc(SCc3nc4cc(C(F)(F)F)ccc4c(=O)[nH]3)o2)c1`, for which the inhibition is 54% (active).

In the case of `O=S(=O)(c1ccc(Br)cc1)c1nc(-c2ccccc2)oc1NCc1cccnc1`, the inhibition was 18.4% (inactive).

Take `CCOC(=O)N1CCC(NC(=O)c2cnn3ccccc23)CC1`: the inhibition was 5.9% (inactive).

Take `Cc1ccc(CNC(=O)CCNS(=O)(=O)c2cccc3nonc23)cc1`: the inhibition was 15.9% (inactive).

With `Cc1ccc(F)cc1NC(=O)c1ccc2c(c1)OCO2`, the inhibition was 33.3% (inactive).

As for `Cc1ccc(-c2nc(C)sc2CC(=O)O)cc1`, the inhibition was 29.8% (inactive).

`COc1ccc(/C=C2/S/C(=N/N=C3\CC4CCC3(C)C4(C)C)NC2=O)cc1` (stereo not drawn): the inhibition is -9.6% (inactive).

Turning to `COc1ccc(Br)cc1S(=O)(=O)N1CCN=C1C`, the inhibition was 40.3% (inactive).

As to `Cn1c(=O)c2c(nc(SCC(=O)Nc3ccccc3N3CCCCC3)n2C)n(C)c1=O`, the inhibition is 86.6% (active).

With `CCN1C(=O)/C(=C\N2CCOCC2)SC1=S`, the inhibition is 10.7% (inactive).

In the case of `CCN(CC)Cc1c(C(=O)OC)nnn1-c1nonc1N`, the inhibition was 4.8% (inactive).

Turning to `COC(=O)c1ccc(NC(=O)CSc2nnc(-c3ccncc3)n2C)cc1`, the inhibition is 54.6% (active).

As to `COc1ccc(N/N=C2/CCCCC2=O)cc1`, the inhibition was 3.1% (inactive).

Consider `COc1ccc(C(=O)Cc2cnn(-c3ccccc3)c2)c(O)c1`, for which the inhibition is 24.9% (inactive).

Turning to `FC(F)(F)c1nnc2ccc(N3CCN(c4ccccc4)CC3)nn12`, the inhibition is 27.9% (inactive).

Consider `CCOC(=O)N1CCC(NC(=O)CN2C(=O)COc3ccc(C(C)(C)C)cc32)CC1`, for which the inhibition is 10.8% (inactive).

Consider `CC(=O)Nc1ccc(S(=O)(=O)Nc2nc3n(n2)C(c2ccccc2)CC(=O)N3)cc1` (stereo not drawn), for which the inhibition is -6% (inactive).

Consider `O=C(NCCCN1CCN(C2CCCCC2)CC1)Nc1ccccc1C(F)(F)F`, for which the inhibition is -6.6% (inactive).

For `CCOC(=O)C1CCN(C(=O)C2CCN(S(=O)(=O)c3c(C)noc3C)CC2)CC1`, the inhibition was 14.7% (inactive).

Regarding `Cc1ccccc1CS(=O)(=O)CC1(O)CCN(C(=O)c2cccc(C(F)(F)F)c2)CC1`, the inhibition is 19.1% (inactive).

On to `Cc1cccc(Cn2c(N3CCN(c4ccccc4)CC3)nc3c2c(=O)n(C)c(=O)n3C)c1`, for which the inhibition is 72.8% (active).

Turning to `Cc1nnc(SCC(=O)NCCOc2ccc(Cl)cc2)n1-c1ccccc1`, the inhibition is 95.6% (active).

Take `CN(c1ccccc1)c1ccc(/C=c2\s/c(=C(/C#N)C(=O)C(C)(C)C)n(Cc3ccco3)c2=O)cc1`: the inhibition was 5.4% (inactive).

`Cc1ccc(C(=O)Nc2nnc(-c3ccncc3)s2)o1`: the inhibition was 27% (inactive).

As to `CCOC(=O)c1ccc(NC(=O)Cn2nnc(-c3ccc(C)cc3)n2)cc1`, the inhibition was 8.5% (inactive).

Take `CCOC(=O)N1CCN(C(=O)c2cnc3n(c2=O)CCS3)CC1`: the inhibition is -15.9% (inactive).

As for `CSc1nc(N(C)NC(=O)c2cccc(C)c2)c2ccccc2n1`, the inhibition is 77% (active).

In the case of `CCNS(=O)(=O)c1ccc(NC(=O)Nc2cccc(C(F)(F)F)c2)cc1`, the inhibition was 1.1% (inactive).

On to `Cc1c(-c2ccccc2)cn2c1-c1ccc(C)n1CC2`, for which the inhibition was 1.7% (inactive).

Consider `Cc1c(C(=O)CN2CCOCC2)[nH]c2ccccc12`, for which the inhibition is 56% (active).

In the case of `CCOC(=O)c1cc2c(n(-c3ccc(C)cc3)c1=O)CCCC2=O`, the inhibition was 5.6% (inactive).

With `CCn1nc(NC(=O)c2ccco2)c2cc3ccc(C)cc3nc21`, the inhibition was 7.9% (inactive).

Take `CCOC(=O)N1CCN(C(=O)COc2ccc(Cl)cc2C)CC1`: the inhibition was 14.4% (inactive).

Consider `COc1ccc(OC)c(C2N(c3ccccn3)C(=O)C3CCCN32)c1` (stereo not drawn), for which the inhibition is -2.4% (inactive).

As for `O=C(NCc1ccc2c(c1)OCO2)c1cc2c(s1)CS(=O)(=O)C2`, the inhibition is 28.8% (inactive).

Consider `COc1cc(-n2c(C)nc3cc(C(=O)NCc4ccco4)ccc32)cc(OC)c1OC`, for which the inhibition was 42.8% (inactive).

Regarding `O=C(COC(=O)c1ccc(Oc2ccccc2)cc1)Nc1nnc(-c2ccccc2)o1`, the inhibition is 34.2% (inactive).

As to `C=CCn1c(C2CC(=O)N(c3ccc(C)cc3)C2)nc2ccccc21` (stereo not drawn), the inhibition is 76.7% (active).

On to `O=C(c1ccco1)N(Cc1nc2ccccc2c(=O)[nH]1)C1CCCC1`, for which the inhibition is 7.2% (inactive).

For `Cc1nnc(NC2=NCCCCC2)o1`, the inhibition is -3.5% (inactive).

As to `NC(N)=N/N=C/c1ccc(OCc2ccc(Cl)cc2Cl)cc1`, the inhibition was -10.2% (inactive).

In the case of `O=C1C(C=NCC2CCCO2)=C(O)c2ccccc21` (stereo not drawn), the inhibition was 8.1% (inactive).

With `COC(=O)CSC1=C(C#N)C(c2ccccc2OC)C(C(=O)OC)C(=O)N1` (stereo not drawn), the inhibition was 55.4% (active).

For the compound `CC(C)(C)c1ccc(C(=O)CSc2ncn[nH]2)cc1`, the inhibition is 23% (inactive).

As to `O=C(COC(=O)CCC(=O)c1cccs1)NCc1ccco1`, the inhibition was 5.2% (inactive).

Take `O=S(=O)(NC1CCCCC1)c1ccc(F)c2ccccc12`: the inhibition was 26.5% (inactive).

`CC1CN(c2nc(-c3ccccc3)nnc2-c2ccccc2)CC(C)O1` (stereo not drawn): the inhibition is -3.1% (inactive).

On to `Cc1cc2c(=O)n(C)c(SCC(=O)c3cc4ccccc4o3)nc2s1`, for which the inhibition was 85.9% (active).

For `O=C(Nc1ccccc1)OCc1cn(-c2ccc(Cl)cc2)nn1`, the inhibition was -1.4% (inactive).

As to `Cc1ccc(-n2nc3c(c2NC(=O)CCC2CCCCC2)CS(=O)C3)cc1` (stereo not drawn), the inhibition is 80.4% (active).

For the compound `Cc1noc(COc2ccccc2OCC(O)CNC(C)(C)C)n1` (stereo not drawn), the inhibition was -7.7% (inactive).

For the compound `O=C(CSc1nnc2ccccn12)c1ccccc1`, the inhibition is 13.9% (inactive).

Consider `CCC1C(C#N)=C(SC)NC2=C1C(=O)CC(C)(C)C2` (stereo not drawn), for which the inhibition was 12.7% (inactive).

On to `Fc1ccc2[nH]c3c(N4CCSCC4)ncnc3c2c1`, for which the inhibition was 58.5% (active).

Take `O=c1c(F)cn(C2CCCO2)c(=O)n1Cc1ccccc1Cl` (stereo not drawn): the inhibition is 36.8% (inactive).

With `CCC(C)N1C(=O)S/C(=C/c2ccc(Sc3nc4ccccc4[nH]3)o2)C1=O` (stereo not drawn), the inhibition was 43.3% (inactive).

Take `Cc1ccccc1CSCC(=O)NC(=O)NC(C)(C)C`: the inhibition was 56% (active).

Take `CCC(C)Sc1nc2c(c(=O)[nH]c(=O)n2C)n1CC(O)COc1cccc2ccccc12` (stereo not drawn): the inhibition is 14.5% (inactive).

As to `Cn1c(NN)nc2sc3c(c2c1=O)CCC3`, the inhibition is 78.4% (active).

As for `Cc1cccc(-n2ncc(C#N)c2-n2cccc2)c1`, the inhibition is 21.9% (inactive).

`CCc1ccc2oc(-c3ccc(N)cc3)nc2c1`: the inhibition is -5.5% (inactive).

As for `CC(Nc1nc(N2CCCC2)nc2ccccc12)c1ccccc1` (stereo not drawn), the inhibition was 15.5% (inactive).

Turning to `Cn1c(C(=O)OC(C(=O)NC2CCCCC2)c2ccccn2)cc2sccc21` (stereo not drawn), the inhibition was 67.2% (active).

Take `COCCNC(=O)Cn1cc2c(n1)CCCCC2`: the inhibition is -6.8% (inactive).
